# Laboratory results as given in PubChem BioAssay.
# Values without a mark were called inactive. The rule behind the calls is not given here.
# Assay: inhibitors of hydroxyurea-induced Chk1 phosphorylation, primary screen, imaging, HeLa, phospho-Chk1 antibody, percent positive cells (AID 1186)
# Details: hydroxyurea-induced phospho-Chk1 immunofluorescence imaging, higher = more signal
row,SMILES,z-score
1,CCCCC(O)C1C=CC2C(=O)N(C)C(=O)C2N1Nc1ccccc1 (stereo not drawn),0.342
2,O=C1C2C=CC(C(O)c3cccs3)N(Nc3ccccc3)C2C(=O)N1c1ccccc1 (stereo not drawn),-0.719
3,COC(=O)[C@@]1(Cc2ccccc2)[C@@H]2[C@@H](CC(=O)[C@H]2CC(=O)C(=O)N(C)C)CN1C(=O)c1ccccc1,0.273
4,CC=CC(O)C1C=CC2C(=O)N(C)C(=O)C2N1NC(=O)OC(C)(C)C (stereo not drawn),0.698
5,CN(C)C(=O)[C@]1(Cc2ccccc2)N=C(c2ccc(OCCCO)cc2)O[C@@H]1c1ccccc1,-0.752
6,C=CCC(OC(C)=O)[C@@H]1[C@@H](N(Cc2cccc3ccccc23)C(=O)c2ccc(-c3ccccc3)cc2)c2cc(OCCCO)ccc2N1C(=O)c1ccc2ccccc2n1 (stereo partly drawn),0.116
7,C=CCC(OC(C)=O)[C@@H]1[C@@H](N(Cc2ccc(-c3ccccc3)cc2)C(=O)c2ccc(-c3ccccc3)cc2)c2cc(OCCCO)ccc2N1C(=O)c1ccc2ccccc2n1 (stereo partly drawn),0.0922
8,NC(=O)NCC#Cc1ccc2c(c1)[C@]1(C(=O)N2)[C@H](C(=O)N2CCCCCCC2)[C@H]2C(=O)O[C@H](c3ccccc3)[C@H](c3ccccc3)N2[C@@H]1c1ccc(O)cc1,0.0378
9,C=CCC(OC(C)=O)[C@@H]1[C@@H](N(Cc2ccc(-c3cccc(C(F)(F)F)c3)o2)C(=O)Cc2ccc(F)cc2)c2cc(OCCCO)ccc2N1C(=O)c1ccc2ccccc2c1 (stereo partly drawn),0.627
10,O=C1C2C=CC(C(O)c3ccc([N+](=O)[O-])cc3)N(Nc3ccccc3)C2C(=O)N1c1ccccc1 (stereo not drawn),0.226
11,O=C1c2ccccc2[C@@]2(Cc3ccccc3N(Cc3ccccc3)C2=O)[C@H](c2ccc(CO)cc2)N1Cc1ccccc1,0.306
12,CCOC(=O)C[C@H]1[C@H](OC(=O)Cc2ccc3c(c2)OCO3)[C@@H](NC(=O)c2ccccc2)c2cc(OCCCO)ccc2N1C(=O)Cc1ccc(OC)cc1,-1.29
13,CCOC(=O)C[C@H]1[C@H](OC(=O)c2ccc(-c3ccccc3)cc2)[C@@H](NC(=O)CC(C)C)c2cc(OCCCO)ccc2N1C(=O)Cc1ccc(OC)cc1,0.568
14,CC(C)CNC(=O)[C@@H]1c2ccccc2C(=O)N(C2Cc3ccccc3C2)[C@H]1c1ccc(CO)cc1,-0.281
15,C=C(COC)C(=O)CC[C@@H](OC(C)=O)c1ccc(OCCO)cc1,0.0887
16,COCCOC(=O)N1C(=O)[C@@]2(c3cc(C#CC4(O)CCCCCC4)ccc31)[C@H](c1ccc(OCCO)cc1)N1[C@H](c3ccccc3)[C@H](c3ccccc3)OC(=O)[C@H]1[C@@H]2C(=O)N1CCCCCCC1,-0.0238
17,[N-]=[N+]=NCc1ccccc1C[C@]1(C(=O)O)COC(c2ccc(OCCCO)cc2)=N1,0.0203
18,N[C@@H](Cc1ccccc1)Cn1cc(C2(O)CCCCC2)nn1,0.43
19,Cc1ccc(F)cc1S(=O)(=O)N[C@@H]1CCN(Cc2ccc3[nH]ccc3c2)C1,0.29
20,COCCOC(=O)N1C(=O)[C@@]2(c3cc(C#CC4=CCCCC4)ccc31)[C@H](c1ccccc1OCCO)N1[C@H](c3ccccc3)[C@H](c3ccccc3)OC(=O)[C@H]1[C@@H]2C(N)=O,-0.254
21,CC1(C)OC[C@@]23C=C(Br)[C@@H](C[C@H]12)[C@@]1(CO1)C3=O,-0.54
22,CN1C(=O)C2C=CC(C(O)c3ccc(-c4ccccc4)s3)N(Nc3ccccc3)C2C1=O (stereo not drawn),-0.11
23,C=C(COC)/C(=C/C[C@H](OC(=O)c1ccncc1)c1ccc(OCCO)cc1)c1cc(C(=O)OC)ccc1OC,0.203
24,COCCn1c(C(=O)N2CCCC2)cc2c1C[C@H]1CN(C(=O)c3ccccc3)[C@@](Cc3ccccc3)(C(=O)OC)[C@@H]21,0.206
25,CCC[C@@H]1C=C(C(=O)OCC)[C@H](c2ccccc2)N1S(=O)(=O)c1ccc(C)cc1,0.144
26,COCC(=C=CC[C@@H](O)c1cccc(OCCO)c1)C[C@@H](O)COCc1ccccc1,-0.789
27,CC(C)[C@@H](C(=O)O)n1cc(-c2ccccc2)nn1,0.391
28,CN(C)CCCCNC(=O)[C@H]1C[C@H]2C(=O)NCC(=O)N2[C@H]1c1cccc(OCCO)c1,-0.46
